Rows were chosen to be rich in hits. Some 19% of all compounds tested hit in one or more screens of this group.
KB-3-1 tox = qHTS assay for MDR1-selective chemotherapeutics: Primary screen using the parental adenocarcinoma cell KB-3-1; KB-3-1 viability, CellTiter-Glo ATP luminescence, 72 h; Potency, µM (highest dose often 46.1 µM), usual class: cytotoxic; hit rate 1.4% among 400,000; further: nearly all actives have a fitted effect of over 60% in size
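Cytotoxicity in the drug-sensitive parental line KB-3-1 was scored as loss of CellTiter-Glo luminescence following 72 h incubation with compound. Values come from curve fitting of normalized concentration-response data.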
HT1080 IDH1KD tx = qHTS for induction of synthetic lethality in tumor cells producing 2HG: qHTS for the HT-1080-IDH1KD cell line. hit rate 2% among 360,000. AID 686971, 2013. HT-1080 IDH1 knockdown viability, ATP luminescence, 48 h. Potency, µM (top dose mostly 46.1 µM), inactives show at the highest dose activity, negative = toxicity, usual class: cytotoxic;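 further: 0% = DMSO wells and -100% = cell-free medium wells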
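Luminescent ATP read-out (CellTiter-Glo, 10 min at room temperature) after 48 h compound exposure at 37 °C gave viability of IDH1-knockdown HT-1080 cells. Activity was normalised to DMSO and cell-free wells, then fitted as concentration-response curves.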
DT40 TDP1 no CPT = qHTS for Inhibitors of human tyrosyl-DNA phosphodiesterase 1 (TDP1): qHTS in cells in absence of CPT; DT40 Tdp1-/- hTDP1 cells, no CPT, ATP luminescence, 48 h; Potency, µM (highest dose often 46.2 µM), without a hit: top-dose activity change, negative = growth inhibition, hits mostly inhibitors; hit rate 15% among 420,000; AID 686978, 2013; further: nearly all actives have a fitted effect of over 55% in size
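Chicken DT40 Tdp1-/- cells stably complemented with human TDP1 were seeded at 400 cells/well with DMSO in place of 20 nM camptothecin. After compound pinning, cells grew at least 48 hr at 37 °C; viability read by CellTiter-Glo luminescence.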
HT1080-NT tox = qHTS for induction of synthetic lethality in tumor cells producing 2HG: qHTS for the HT-1080-NT fibrosarcoma cell line. HT-1080-NT fibrosarcoma viability, CellTiter-Glo ATP luminescence, 48 h. Potency, µM (titrated, usually from 46.1 µM), without a hit: at the top dose activity, negative = less viability, usual class: cytotoxic. hit rate 1.6% among 360,000. AID 686970, 2013;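 further: NT is the 2HG producing partner of a matched IDH1 knockdown line; 0% = DMSO-treated cells and -100% = media-only wells without cells; nearly all actives have a fitted effect of over 55% in size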
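750 cells/well, RPMI + 5% FBS; 2 h settle, compound pin-transfer, 48 h at 37 degrees C. CellTiter-Glo 10 min RT, luminescence. Normalized to DMSO and media-only wells.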
DT40 TDP1 CPT = qHTS for Inhibitors of human tyrosyl-DNA phosphodiesterase 1 (TDP1): qHTS in cells in presence of CPT. Potency, µM (series often up to 46.2 µM), inactives show top-dose activity change, negative = growth inhibition, usual class: inhibitors. chicken DT40 Tdp1-/-;hTDP1 cells + 20 nM CPT, ATP luminescence, 48 h. AID 686979, 2013. hit rate 12% among 420,000; further: nearly all actives have a fitted effect of over 55% in size
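Chicken DT40 Tdp1-/- cells stably complemented with human TDP1 were seeded at 400 cells/well in medium containing 20 nM camptothecin, exposed to pin-transferred compounds, and grown at 37 °C for at least 48 hr. Viability was read as ATP luminescence.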
KB-V1 cytotox = qHTS assay for MDR1-selective chemotherapeutics: Primary screen using the drug-selected MDR subline cells KB-V1. KB-V1 MDR cells viability, CellTiter-Glo, 72 h. Potency, µM (highest dose often 46.1 µM), actives largely listed as cytotoxic. hit rate 3.4% among 400,000. AID 1347076, 2019; further: nearly all actives have a fitted effect of over 60% in size
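Cytotoxicity via CellTiter-Glo luminescence after 72 h compound exposure at 37 degrees C. Cells: drug-selected KB-V1 line, DMEM phenol-red free plus 10% FBS. Compounds tested at multiple concentrations; normalized data fitted to concentration-effect curves.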
The depositor's hits bear a star; i = inactive; u = inconclusive; x = no result shown; [ ] = remark or other dose. The call rests on the fitted dose curve; in most records, active means well fitted curve in the direction sought with a large enough effect; inconclusive means small, poorly fitted or top-dose-only effect, or another doubt; inactive means no such curve, though single readings can be large; an effect the other way counts as inactive or inconclusive. Unless noted, on the % scale 0 is the no-effect control and ±100 the full control effect; potency means the concentration at half of the fitted maximal effect.

SMILES	KB-3-1 tox	HT1080 IDH1KD tx	DT40 TDP1 no CPT	HT1080-NT tox	DT40 TDP1 CPT	KB-V1 cytotox
Cc1ccc(N(CC(=O)N2CCN(c3cc(C)ccc3C)CC2)S(=O)(=O)c2c(C)nn(C)c2C)cc1	u	x	16µM*	x	21µM*	u
CC(C)Oc1ccc(CNC(=O)C2CCN(C(=O)N3CCOc4ccc(Cl)cc43)CC2)cc1	u	x	6.5µM*	x	6.5µM*	u
COc1cccc(NC(=O)N(Cc2ccco2)C(C)c2cccs2)c1 (stereo unspecified)	i	18%	-28%	-3%	-17%	i
CC(NC(=O)CNC(=S)N(Cc1cccs1)C1CCCC1)c1ccccc1 (stereo unspecified)	i	-9%	16µM*	-8%	u	i
CCOC(=O)C(CC1=CS(=O)(=O)c2ccc(Cl)cc21)(NC(C)=O)C(=O)OCC	i	0%	-10%	3%	4%	u
CCOc1ccc2nc(NC(=O)c3ccccc3)sc2c1	u	x	23µM*	x	13µM*	u
CCOC(=O)c1ccc(NS(=O)(=O)c2ccc3c(c2)oc(=O)n3C)cc1	i	-12%	u	-4%	3.7µM*	i
Cc1ccc(NC(=O)c2c(C)oc3c2C2=NCCN2C=N3)cc1F	i	x	u	x	u	i
CC1CN(C(=O)CCC(=O)NCc2cccs2)c2cc(Cl)ccc2O1 (stereo unspecified)	i	x	-13%	x	u	i
CC(C)(C)c1ccc(NC(=O)N2CCN(c3ccc([N+](=O)[O-])cn3)CC2)cc1	u	23µM*	8.2µM*	u	3.3µM*	u
CC(C)(C)c1ccc(C(=O)NCc2cccnc2)cc1	i	-24%	u	5%	-19%	i
CN(C)CCn1c(=N)n(CC(O)c2ccc(Cl)c(Cl)c2)c2ccccc21 (stereo unspecified)	u	u	23µM*	23µM*	23µM*	i
CCC(=O)c1ccc2c(c1)N(CCCN(C)C)c1ccccc1S2	i	23µM*	21µM*	23µM*	u	i
Cc1cc2ccc3ccccc3c2cc1CN(C)C	i	18µM*	u	33µM*	u	i
CCOc1ccc(-c2cc(C(=O)NCCCOC)c3c(-c4ccc(CC)cc4)[nH]nc3n2)cc1	i	x	u	x	u	i
CC(C)(C)C1CCc2oc3ccc(NS(=O)(=O)c4cc(Cl)ccc4Cl)cc3c2C1 (stereo unspecified)	x	x	u	x	26µM*	x
CCCCCNC(=O)C(CCc1ccccc1)n1c(=O)c(-c2ccccc2)nc2ccccc21 (stereo unspecified)	i	u	5.8µM*	-24%	5.8µM*	i
Cc1cc(F)ccc1NC(=O)C1CCCN(c2nnc(-n3c(C)ccc3C)s2)C1 (stereo unspecified)	i	x	16µM*	x	21µM*	u
COC(=O)c1ccc2nc(C)cc(Nc3ccccc3C)c2c1	i	-5%	u	-16%	u	i
CCOc1ccc(NC(=O)Cn2cc(C(C)=O)c3ccccc32)cc1	i	-1%	u	11%	u	i
Cc1nn(-c2ccccc2)c(Cl)c1C(=O)NNC(=O)c1ccccc1O	u	u	13µM*	-24%	u	u
Cc1cccc(C(c2sc3nc(-c4ccco4)nn3c2O)N2CCN(c3ccccc3F)CC2)c1 (stereo unspecified)	i	x	-13%	x	-17%	u
O=C(CCn1cnc2onc(-c3ccc(F)cc3)c2c1=O)N1CCN(c2cccc(Cl)c2)CC1	i	x	16µM*	x	16µM*	i
CC1CCC/C(=N\NC(=S)Nc2ccccc2)C1 (stereo unspecified)	i	19%	10µM*	4%	8.2µM*	i
C[C@H]1CN([C@@H](C)CO)C(=O)CCCn2cc(nn2)CO[C@@H]1CN(C)C(=O)CCC(F)(F)F	i	11%	u	8%	-14%	i
SMILES	KB-3-1 tox	HT1080 IDH1KD tx	DT40 TDP1 no CPT	HT1080-NT tox	DT40 TDP1 CPT	KB-V1 cytotox
Cc1cccc(NC(=O)C(=O)NCC(c2cccnc2)N2CCOCC2)c1 (stereo unspecified)	i	x	-28%	x	-20%	i
COc1ccc(O)c(/C=N/NC(=O)CCC(=O)Nc2ccc(C)cc2)c1	i	-11%	21µM*	-6%	u	i
Cc1cc(C)c2nc(N3CCCN(C(=O)c4ccco4)CC3)c(C#N)cc2c1	i	-4%	u	-3%	u	i
Cc1ccc(NC(=O)N(Cc2ccco2)C(C)c2ccco2)cc1C (stereo unspecified)	i	0%	23µM*	8%	u	i
COc1cc(CN(C(=S)NCC(=O)O)C2CCCC2)cc(OC)c1OC	i	7%	13%	1%	1%	i
Cc1c(C(=O)Nc2nc(-c3ccc(F)cc3)ns2)oc2ccc(Cl)cc12	x	x	-4%	x	-4%	x
COc1cc(OC)cc(-c2c(-c3ccc(F)cc3)c3cc(-c4ccc5[nH]ccc5c4)ccc3n2C)c1	i	-7%	u	-7%	29µM*	21µM*
Cc1ccc(-c2csc(C(O)c3ccccc3)n2)cc1C (stereo unspecified)	i	-14%	u	1%	u	i
O=C(COc1ccc(Br)cc1)NNC(=O)c1ccc(-n2cncn2)c([N+](=O)[O-])c1	i	-2%	16µM*	-1%	u	i
Cc1ccc2c(c1)N(CC(=O)NCCCN1CCN(C)CC1)C(=O)CO2	i	10%	-14%	0%	4%	i
CC1(c2nnnn2Cc2ccccc2)CCC(=O)N1CCc1ccc(O)cc1 (stereo unspecified)	i	5%	-16%	3%	-7%	i
CCOC(=O)c1c(S(=O)(=O)N2CCC(C(=O)N3CCN(c4cc(C)ccc4C)CC3)CC2)c(C)n(C)c1C	x	x	23µM*	x	u	x
Cc1ccc(OCC(=O)Nc2c(C)nn(-c3ccccc3)c2C)c(Br)c1	i	2%	23µM*	2%	u	u
Cc1ccc(C(=O)NCC2(c3ccccc3)CCCC2)cc1	i	0%	12µM*	-6%	12µM*	i
